From PubChem BioAssay AID1347416 (National Center for Advancing Translational Sciences (NCATS), 2020)
Screen size: about 4,100 compounds; about 1,600 (39%) were called active. Inconclusive results (about 25%) are left out. Calls follow the shape of the dose curve; as a rule, active = well fitted inhibition curve with a large enough effect; inconclusive = small, poorly fitted or top-dose-only effect; inactive = no such curve, though single readings can be large or run the other way. The list shows a part of the results. A call without a number means that no potency is given here.

Experiment: qHTS Validation assay for Inhibitors of Plasmodium falciparum Dd2 growth in vitro; also: nearly all actives have a fitted effect of over 70% in size
Conditions: P. falciparum Dd2 in RBCs, SYBR Green growth, 72 h; series mostly up to 28.7 µM
Procedure, shortened: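 P. falciparum Dd2-infected red blood cells (2.5% hematocrit, 0.3% parasitemia) grown 72 h at 37 °C under 5% O2 with compounds in a titration, 29 uM to 0.5 nM final. Growth read as SYBR Green-1 fluorescence after ~16 h lysis; artesunate 300 nM as positive control.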
Potency is read from the fitted curve at half-maximal effect.

Compound	Potency
Cc1ccc(OCC(=O)Nc2ccccc2C(=O)OCc2cc(=O)n3ccsc3n2)cc1	inactive
CCC(=O)N1CCc2cc(S(=O)(=O)NCCC(=O)Nc3ccc(OC)c(Cl)c3)ccc21	inactive
COc1ccc(-n2nc(C)c([C@@H]3C=C[C@@H](NCc4ccc(F)cc4)C3)c2C)cc1	1.37 µM (active)
O=S(=O)(c1cccc(F)c1)N1CCC2(CC1)CC(Cc1nc(C3CC3)no1)CCO2 (stereo not drawn)	inactive
CCc1cccc(NC(=O)N2CCCC(c3noc(COc4ccccc4F)n3)C2)c1 (stereo not drawn)	inactive
Cc1ccc2c(C)c(C(=O)N3CCCC3c3nc(C(C)C)no3)oc2c1C (stereo not drawn)	6.68 µM (active)
Cc1ccc(Cl)cc1N1CCN(C(=O)c2ccc3c(Cl)c4c(nc3c2)CCCC4)CC1	inactive
COc1ccc(CNC[C@H]2O[C@H](Cc3cc(-c4ccc(OC)cc4)on3)CC[C@@H]2O)cc1	10.6 µM (active)
CCN1c2cc(C(=O)Nc3cc(C)cc(C)c3)ccc2C(=O)N2CCCC21 (stereo not drawn)	inactive
COc1ccccc1-c1nnc2sc(COc3ccc(F)cc3)nn12	inactive
CN1CCN(c2ccc3ncc(Nc4ccccc4-c4ccccc4)n3n2)CC1	0.863 µM (active)
Cc1ccsc1CN1CC(Oc2ccccc2C(=O)NC2CC2)C1	inactive
COc1ccccc1CN1CCn2c(nn(-c3ccc([N+](=O)[O-])cc3)c2=O)C1	5.96 µM (active)
c1ccc(Oc2ccc(Nc3cnc4ccc(N5CCOCC5)nn34)cc2)cc1	7.69 µM (active)
COc1ccc(-c2noc(-c3cccn3CC(=O)NC(C)C)n2)cc1F	inactive
CN(Cc1cccnc1)Cc1ccccc1C(F)(F)F	inactive
Cc1ccc(-c2onc3ccc(C(=O)O)cc23)cc1	inactive
O=C(Nc1ccc(F)cc1)N1CCOc2ccc(CN3CCc4ccccc4C3)cc2C1	8.41 µM (active)
O=C(c1cc2cc(Br)ccc2[nH]1)N1CCc2ccccc21	inactive
Cc1cc(C)c(/C=C/c2onc(C)c2S(=O)(=O)N2CCC(C(=O)Nc3ccc(Cl)c(C(F)(F)F)c3)CC2)c(C)c1	10.6 µM (active)
O=C(NCCCNc1ccnc2cc(Cl)ccc12)c1ccccc1F	0.842 µM (active)
COc1ccc(CNC(=O)N2CCCC(CN3CCCC3)CC2)cc1 (stereo not drawn)	inactive

Compound	Potency
CCCNC(=O)Nc1ccc(OC2CCN(C(=O)CC)C2)nc1 (stereo not drawn)	inactive
O=c1[nH]c(C2CCN(S(=O)(=O)/C=C/c3ccccc3)CC2)nc2c1nnn2Cc1ccc(F)cc1	13.3 µM (active)
Cc1ccc(-c2cc(C(F)F)n3ncc(C(=O)Nc4ccc(S(=O)(=O)Nc5ccccc5C)cc4)c3n2)cc1	inactive
CC(C)(C)OC(=O)N1CCC(CC2CC(c3ccccc3)=NO2)(C(=O)NCc2ccccc2)CC1 (stereo not drawn)	2.66 µM (active)
O=C(c1cnc2n1CCN(CCc1ccccc1)CC2)N1CCC(c2ccccc2)CC1	inactive
Cc1nc2cc(N3CCCC(C(=O)NCCN4CCCCCC4)C3)cnc2nc1C (stereo not drawn)	inactive
Cc1nc(-c2ccccn2)nc(N(C)c2ccccc2)c1Cl	5.31 µM (active)
COc1ccc(NC(=O)c2sc3nc4c(c(-c5ccc(OC)cc5)c3c2N)C(=O)CC(C)(C)C4)cc1	1.88 µM (active)
CCn1cc(-c2ccncc2)cc1C(=O)NCc1cccc(OC)c1	inactive
COc1ccc2c(c1)CCc1c-2n[nH]c1C(=O)N1CCc2c(nc3cc(-c4ccccc4)[nH]n3c2=O)C1	inactive
O=C(Cc1ccc(O)cc1)N1CC(CNc2ccccc2)C2(C1)CN(c1ccccc1)C2 (stereo not drawn)	0.243 µM (active)
COc1cnc(-c2ccccn2)nc1NC(C)C	5.31 µM (active)
N#Cc1nc(Nc2cc(F)cc(F)c2)c2ncn(CC(F)F)c2n1	4.73 µM (active)
c1ccc(-c2noc(-c3cncnc3NC3CCCCCC3)n2)cc1	inactive
CCn1c(=N)n(CC(O)c2cccs2)c2ccccc21 (stereo not drawn)	inactive
Nc1ccc2nc(-c3cccs3)[nH]c2c1	inactive
O=C(CN1CCC(n2nnc3cc(F)ccc32)CC1)Nc1ccccc1N1CCOCC1	5.31 µM (active)
COc1ccc(S(=O)(=O)N2CCC(CC(=O)NCc3ccccc3)C2)cc1 (stereo not drawn)	inactive
COc1cccc(C2=C(C(C)=O)Sc3nnc(C4CCCCC4)n3N2C(C)=O)c1	4.73 µM (active)
CCOc1ccc(C2C(C(=O)Nc3ccccc3)=C(C)N=c3s/c(=C/c4cccc(OCC(=O)O)c4)c(=O)n32)cc1 (stereo not drawn)	5.31 µM (active)
COc1cccc(CCC(=O)NC2CCN(C(=O)c3cc4c(=O)[nH]c(C)cn4n3)CC2)c1	inactive
CC(=O)Nc1cccc(-c2cn(C)c(=O)n3cc(COc4ccccc4)nc23)c1	inactive

Compound	Potency
Cc1cc(=O)n2[nH]c(NC(=O)c3cccc(Cl)c3)nc2n1	inactive
CC(C)COC(=O)/C(C#N)=C\c1ccc(-c2ccccc2Cl)o1	inactive
CC(C)COc1ccc(C(=O)N/C(=C\c2cccc([N+](=O)[O-])c2)C(=O)OC(C)C)cc1	0.531 µM (active)
O=C(c1nc(-c2cccc(C(F)(F)F)c2)c2cnccn12)N1CCCC1	10.6 µM (active)
CCN(CC)C(=O)c1ccc(-c2nnc3ccc(NC(=O)C4CC4)cn23)cc1	2.99 µM (active)
COc1ccc(CNC(=O)Cn2c(SCC(=O)N(C)c3ccccc3)nc3ccccc32)cc1	inactive
O=c1cc(-c2ccncc2)oc2c(-c3cccc(CO)c3)nccc12	inactive
Cc1nnc2c(N3CCN(c4ccccc4)CC3)nc3ccc(C(=O)c4ccccc4)cc3n12	0.842 µM (active)
COc1cc(=O)n2c(c1C(=O)Nc1ccc(N(C)C)cc1)CCCC2	10.6 µM (active)
Cc1ccc(-c2cc3c(=O)n(CCNC(=O)c4ccc[nH]c4=O)ccn3n2)cc1C	inactive
CCCNCC(O)COc1ccccc1C(=O)CCc1ccccc1 (stereo not drawn)	0.842 µM (active)
O=C(Nc1nnc(SCc2ccc(F)cc2)s1)c1ccccn1	8.41 µM (active)
O=C(c1cccs1)c1cn(CCOc2ccc(Cl)cc2)c2ccccc12	5.96 µM (active)
COc1ccccc1C1c2[nH]c3ccccc3c2C[C@H]2C(=O)N(C3CCN(Cc4ccccc4)CC3)CC(=O)N12 (stereo partly drawn)	2.11 µM (active)
COC(=O)c1[nH]c2cccc(Cl)c2c1NC(=O)CN1CCCCC1C (stereo not drawn)	inactive
CCCC(C)N1CC2(CCN(C(=O)Cn3nc(C)cc3C)CC2)OC1=O (stereo not drawn)	inactive
CCc1c(C)c2ccc(O)c(CN3CCN(c4ccccc4)CC3)c2oc1=O	2.37 µM (active)
CC(=O)Nc1ccc2nnc(-c3ccc(C(=O)N4CCCCCC4)cc3)n2c1	8.41 µM (active)
Nc1nc2[nH]cc(CCc3ccc(C(=O)N[C@@H](CCC(=O)O)C(=O)O)cc3)c2c(=O)[nH]1	7.5 µM (active)
COc1ccc(-c2cn(C)c(=O)n3cc(COc4ccc(Cl)cc4)nc23)cn1	inactive
C=CCO[C@@H]1CCN2C(=O)c3cc(-c4cc(Cl)ccc4OC)ccc3NC(=O)[C@H]12	inactive
CCCN1CCN(CCCNC(=O)c2ccc3c(c2)sc2nc(-c4ccc(OCC)cc4)cn23)CC1	4.22 µM (active)

Compound	Potency
O=C(NCc1nc2ccccc2[nH]1)C1=C[C@@H](c2ccccc2)C[C@@H](OCc2ccc(CO)cc2)O1	inactive
CCC(=O)N1CCN(C2CCN(Cc3ccccn3)C2=O)CC1 (stereo not drawn)	inactive
CC1=C[C@@H](CNC(C)C)[C@H](C(C)C)C[C@H]1Cc1nnc(-c2ccc(C)cc2)o1	13.7 µM (active)
Cc1ccc2sc(N3CCN(C(=O)c4ccc([N+](=O)[O-])o4)CC3)nc2c1C	5.31 µM (active)
c1ccc(Cn2c(Sc3nnnn3-c3ccccc3)nnc2-c2ccccc2)cc1	7.5 µM (active)
O=C(c1ccc2c(Cl)c3c(nc2c1)CCCC3)N1CCN(c2cccc(C(F)(F)F)c2)CC1	inactive
O=C(NC1CCCC1)c1ccc(OC2CCN(CCCC(F)(F)F)CC2)c(Cl)c1	9.44 µM (active)
COc1ccc(NC(=O)CN(C)C(=O)c2oc3c(ccc4ccccc43)c2C)cc1	0.531 µM (active)
CC(C)C(=O)N1Cc2ccccc2CC2(CCCN(CC3CCCCC3)C2)C1 (stereo not drawn)	0.0531 µM (active)
Cc1ccc(N=Nc2ccc(O)c3ncccc23)cc1	inactive
O=C(Cc1c[nH]c2ccccc12)N1CCc2c(nc(-c3ccc(F)cc3)[nH]c2=O)C1	inactive
Cc1ccc(-c2nn(-c3ccccc3)c3[nH]c(=O)c(CNCc4ccccc4)cc23)cc1	0.422 µM (active)
Cc1ccc(C)c(OCC(=O)Nc2cc(C(=O)O)cc(C(=O)O)c2)c1	inactive
O=c1oc2c(CN3CCOCC3)c(O)ccc2cc1-c1ccccc1	9.44 µM (active)
O=C(c1cc(-c2ccccc2)n[nH]1)N1CCCC(Cc2noc(-c3cnccn3)n2)C1 (stereo not drawn)	inactive
COc1cc(NC(=O)c2cc([N+](=O)[O-])ccc2NC(=O)CNC2CCCCC2C)cc(OC)c1 (stereo not drawn)	5.96 µM (active)
COc1ccc(OC)c(NC(=O)c2ccc3c(c2)N(S(=O)(=O)c2ccccc2)CC3)c1	inactive
Cc1nn(-c2ccccc2)c2c1C(O)n1c(nc3ccccc31)S2 (stereo not drawn)	5.31 µM (active)
CCOC(=O)c1c(N)sc2c1CCN(Cc1ccccc1)C2	5.31 µM (active)
Cc1ccc(C)n1-c1nnc(N2CCCC(C(=O)NCc3ccccc3)C2)s1 (stereo not drawn)	inactive
CCCCCCCNC(=O)C1(CC2CC(c3cccc(Br)c3)=NO2)CCN(C(=O)c2cc(OCC)c(OCC)c(OCC)c2)CC1 (stereo not drawn)	10.6 µM (active)
COCCNC(=O)[C@H]1C[C@H](Oc2ccccc2)CN1C(=O)c1ccccc1OC	inactive
